In the library only some 2.4% were active in any assay of this set; here they are far more common.
ULK1 primary: human ULK1 kinase inhibition, primary screen | inhibition, % at 5.96 µM | O75385 | AlphaScreen Atg13 phosphorylation by ULK1, luminescence | 1.9% of 30,000 active; in the data active = inhibition above about 43%
ASK1 primary: human ASK1 kinase inhibition, primary screen; Q99683; AlphaScreen MKK6 phosphorylation by ASK1, luminescence; inhibition, % at 7.44 µM; 0.99% of 22,000 active; AID 1159602; in the data active = inhibition above about 35%
Each line names hits and unclear results; the compound was inactive in the other large screens.

Cc1nc2ccc(Nc3nccc(-c4cncc(N5CCOCC5)c4)n3)cc2o1	none
COc1cccc(CNC(=O)c2[nH]c3cc(-c4cn[nH]c4)ccc3c2CN2CCCC2c2ccccc2)c1 (stereo not drawn)	none
Oc1ccc(Cl)c2cccnc12	none (no result: ASK1 primary)
CNC(=O)c1cc(F)ccc1Nc1cc(Nc2ccc3c(c2)NC(=O)C3)ncc1C(F)(F)F	ULK1 primary 64
CC(C)N(CCNc1nc(NCCN2CCOCC2)nc2nc[nH]c12)C(C)C	none
c1cnc(Nc2nc(Nc3ccc(N4CCOCC4)cc3)c3ncn(C4CCCCC4)c3n2)nc1	none
O=C(NCc1nc2ccccc2[nH]1)C1CCN(c2ccc(NC3CCN(Cc4ccccc4)CC3)nn2)CC1	none
CNC(=O)c1ccccc1Nc1cc(Nc2ccc3c(c2)OCO3)ncc1C(F)(F)F	ULK1 primary 78
Cc1cccc(OCc2nc3ccc(-c4ccnc(N)n4)cc3[nH]2)c1	ULK1 primary 68
Cc1cnc(Nc2cccc(N3CCOCC3)c2)cc1Nc1ccccc1C(N)=O	ULK1 primary 82
COc1cc(Nc2nc(NCCc3ccc(O)cc3)c3[nH]cnc3n2)cc(OC)c1OC	ULK1 primary 75
Cc1cc(Nc2ccc(OCCN3CCCCC3)cc2)nc(-c2ccccc2)n1	none
O=C(OCC1(COC(=O)c2cccnc2)CCCC(COC(=O)c2cccnc2)(COC(=O)c2cccnc2)C1O)c1cccnc1	ULK1 primary 45 (no result: ASK1 primary)
CCNc1nc(NCCc2ccc(O)cc2)c2[nH]cnc2n1	none
Nc1oncc1-c1ccc(NC(=O)C2COc3ccc(F)cc3C2)cc1 (stereo not drawn)	none
Fc1cc(-c2nc(Nc3cccc(CN4CCOCC4)c3)ncc2F)cc(N2CCOCC2)c1	ULK1 primary 45.0
O=C(Nc1ccc(N2CCOCC2)cc1)c1cnc(N2CCN(c3ccccn3)CC2)s1	none
CCN(CC)C(=O)C1CCCN(c2nc(NCc3nc4ccccc4[nH]3)c3cc(OC)c(OC)cc3n2)C1 (stereo not drawn)	ULK1 primary 49.5
CC(C)n1c(Nc2cccc(N(C)C)c2)nc2c(Nc3ccc(N4CCOCC4)cc3)ncnc21	ASK1 primary 37.4
c1ccc(Oc2ccc(Nc3ccnc(Nc4ccncc4)n3)cc2)cc1	none
CC(=O)Nc1ccc(Nc2cc(Cl)nc(N)n2)cc1	none
COc1ccc(CC(=O)Nc2cc(-n3cc4ccccc4n3)ccn2)cc1	none
c1ccc2c(NCn3nnc4ccccc43)cccc2c1	none (no result: ASK1 primary)
Cc1[nH]ncc1-c1ccc(NC(=O)C2COc3ccccc3C2)cc1 (stereo not drawn)	none
O=C1NC(=Nc2ccccc2)SC1Cc1ccccc1[N+](=O)[O-] (stereo not drawn)	none (no result: ASK1 primary)
Oc1cccc2[nH]ccc12	none (no result: ASK1 primary)
O=C(O)c1ccccc1-c1c2cc(I)c(=O)c(I)c-2oc2c(I)c(O)c(I)cc12	none (no result: ASK1 primary)
Cc1cc(N)nc(Nc2ccccc2)n1	none
c1cc(Nc2ccc3nc[nH]c3c2)cc(Nc2ccc(N3CCOCC3)cc2)n1	none
Cc1nc(C)n(-c2ccc(Nc3nccc(-c4cc(-n5cncn5)cc(-n5cncn5)c4)n3)cc2)n1	none
Nc1nc(NCCc2ccc(O)cc2)cc(Nc2ccc(-n3ccnc3)cc2)n1	none
O=C(NCc1ccccc1)c1ccc2cnc(Nc3ccc(-n4cnc(N5CCOCC5)n4)cc3)nc2c1	none
OC1CCN(c2ccc(Nc3nccc(-c4cncc(N5CCOCC5)c4)n3)cc2)CC1	ULK1 primary 68
Oc1ccc(CCNc2cc(-c3cccs3)ncn2)cc1	none
N[C@@H]1CC[C@H](C(=O)Nc2ccc3cnccc3c2)C1	none
N[C@H]1CC[C@@H](c2nc3ccc(-c4ccncc4)cc3[nH]2)C1	none
O=C(Nc1ccc(N2CCOCC2)cc1)c1cccc(Nc2ccc3ncccc3c2)n1	ULK1 primary 46
CC(C)n1cnc2c(NCCc3ccc(O)cc3)nc(NCc3cccnc3)nc21	none
COCCNC(=O)c1csc(Nc2ccc(C)cc2)n1	none (no result: ASK1 primary)
NC(C(=O)N1CCC(Nc2ccc3[nH]ncc3c2)CC1)c1cccc(Cl)c1 (stereo not drawn)	none
c1cncc(CNc2nc(Nc3ccc(N4CCOCC4)cc3)c3ncn(C4CCCCC4)c3n2)c1	ULK1 primary 62.5
NC(=O)c1ccc(-c2cccc(C(=O)NC3CC3)c2)cc1	none
O=C1Cc2cc(Nc3ccnc(Nc4ccc(N5CCOCC5)cc4)c3)ccc2N1	none
CC(=O)Nc1ccc(Nc2ccnc(-c3ccc(N4CCOCC4)nc3)n2)cc1	none
c1ccc2[nH]ccc2c1	ULK1 primary 83.3 (no result: ASK1 primary)
COc1ccc(-c2nc(Nc3ccc(NC(C)=O)cc3)c3ncn(C(C)C)c3n2)cn1	ULK1 primary 50
CC(C)N(CCNC(=O)C1CCN(c2ccc(Nc3ccc(-n4ccnc4)cc3)nn2)CC1)C(C)C	none
CNC(=O)c1cc(N2CCOCC2)ccc1Nc1cc(Nc2ccc3c(c2)CC(=O)N3)ncc1C(F)(F)F	ULK1 primary 82
COc1ccc(-c2nc3ccc(C(=O)Nc4cc(OC)c(OC)c(OC)c4)cc3s2)cc1	none
N#Cc1cc(-c2ccnc(Nc3ccc(N4CCCCC4)cc3)n2)cc(N2CCOCC2)c1	none
COc1cc2nc(Nc3cc(OC)c(OC)c(OC)c3)nc(Nc3ccc4c(c3)OCO4)c2cc1OC	none
NC(=O)c1ccccc1Nc1ccnc(Nc2ccc(N3CCOCC3)cc2F)c1	none
CN1CCc2cccc3c2[C@H]1Cc1ccc(O)c(O)c1-3	ULK1 primary 46.4 (no result: ASK1 primary)
N[C@@H](Cc1ccc(O)c(O)c1)C(=O)O	none (no result: ASK1 primary)
CCCNc1nc(Nc2cc(OC)c(OC)c(OC)c2)nc2nc[nH]c12	ULK1 primary 59.0
O=C(NC1CC1)c1cnc(Nc2ncccn2)s1	ULK1 primary 44.4
O=C(/C=C/c1ccccc1)NC(=S)NNC(=O)CCN1CCCCC1	none (no result: ASK1 primary)
CN(C)c1cccc(Nc2ccc(N3CCC(C(=O)NCCOc4ccccc4)CC3)nn2)c1	none
O=C1Cc2cc(NC(=O)c3ccc(Br)cc3)ccc2N1	none (no result: ASK1 primary)
Fc1cnc(Nc2ccc(CN3CCCCC3)cc2)nc1-c1cc(N2CCOCC2)cc(C(F)(F)F)c1	none
O=C(Nc1ccc(N2CCOCC2)cc1)c1cnc(N2CCOCC2)s1	ULK1 primary 44.8
CC(=O)Nc1ccc(Nc2cc(C)nc(N3CCN(c4ccccn4)CC3)n2)cc1	none
COc1cc(Nc2nc(NCCOc3ccccc3)c3[nH]cnc3n2)cc(OC)c1OC	ULK1 primary 78
Oc1cc(O)c2c(c1)O[C@H](c1ccc(O)c(O)c1)[C@@H](O)C2	ULK1 primary 53 (no result: ASK1 primary)
NC(C(=O)N1CCN(c2ccc3[nH]ncc3c2)CC1)c1cccc(Br)c1 (stereo not drawn)	none
Cn1c(Nc2nc(NCCc3ccc(O)cc3)c3ncn(C4CCCCC4)c3n2)nc2ccccc21	ULK1 primary 44.5
N#Cc1cc(-c2cn[nH]c2)ccc1NC(=O)C1COc2ccccc2O1 (stereo not drawn)	none
COc1cccc(CNC(=O)c2c(C)nc3ccc(-c4ccnc(N)n4)cn23)c1	none
O=C(NC1CC1)c1ccc(-c2cccc(C(=O)Nc3ccc(N4CCOCC4)cc3)n2)cc1	none
COc1cc(Nc2ccc(-n3cc(CC(=O)NCCc4ccc(O)cc4)c4ccccc43)nn2)cc(OC)c1OC	none
Cn1cnnc1-c1ccc(Nc2nccc(-c3cc(C#N)cc(N4CCOCC4)c3)n2)cc1	none
CC(=O)Nc1ccc(Nc2nc(N3CCOCC3)nc3c2ncn3C(C)C)cc1	none
O=S(=O)(O)c1cc(I)c(O)c2ncccc12	ULK1 primary 45.1 (no result: ASK1 primary)
Cc1ccc(-c2ncn(-c3ccc(Nc4cc(-c5cnn(C)c5)c(Cl)cn4)cc3)n2)cn1	none
O=C(NCCOc1ccccc1)c1ccnc(-c2ccccc2)c1	none
Cc1cc(Nc2ccc(N3CCOCC3)cc2)nc(N2CCN(c3ccccn3)CC2)n1	ASK1 primary 46

Bioassay records: PubChem, The Scripps Research Institute Molecular Screening Center
